# According to PubChem BioAssay (NCI):
# The panel holds about 79,000 compounds, 15% with a hit somewhere; the sample as a whole holds those more often. Values without a mark were called inactive. The source made the active and inactive calls. Rule as the data show it: active = growth inhibition above about 70%; inactive = the rest.
# Tests used:
# [1] = NCI Yeast Anticancer Drug Screen. Data for the rad52 strain (AID 147);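 also: 0% = growth of vehicle-treated control cultures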; conditions: S. cerevisiae rad52 mutant growth inhibition, stronger effect = higher value
# Outline: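 Compounds are applied to a genetically defined yeast strain lacking normal DNA damage repair, and inhibition of growth is expressed relative to cultures given vehicle only.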
# [2] = NCI Yeast Anticancer Drug Screen. Data for the wt1 strain (AID 149);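 also: 0% = growth of vehicle-treated wt1 cultures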; conditions: S. cerevisiae wt1 strain (SPY 50644) growth inhibition, stronger effect = higher value
# Outline: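 Readout: yeast growth inhibition, normalised to vehicle controls, in the wt1 strain exposed to test compounds.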
# [3] = NCI Yeast Anticancer Drug Screen. Data for the rad50EPP+ strain (AID 151);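 also: 0% = growth of vehicle-treated control cultures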; conditions: S. cerevisiae rad50 mutant strain, stronger effect = higher value
# Outline: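 Compounds were applied to the rad50EPP+ yeast strain, which bears a defined DNA repair alteration, and growth inhibition was determined relative to vehicle-treated cultures.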
# [4] = NCI Yeast Anticancer Drug Screen. Data for the mgt1 strain (AID 153); conditions: S. cerevisiae mgt1 mutant growth inhibition, stronger effect = higher value
# Outline: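 Strain: mgt1 yeast, one of a set carrying defined DNA damage repair or cell cycle control alterations. Compound-treated growth compared with vehicle.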
# [5] = NCI Yeast Anticancer Drug Screen. Data for the rad50 strain (AID 155);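 also: 0% = growth of vehicle-only cultures of the same strain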; conditions: S. cerevisiae rad50 strain growth inhibition, stronger effect = higher value
# Outline: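 Compounds were tested on a yeast strain with an engineered DNA damage repair alteration; the reported value is growth inhibition normalised to vehicle treatment.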
# [6] = NCI Yeast Anticancer Drug Screen. Data for the mec2-1 strain (AID 157); conditions: S. cerevisiae mec2-1 strain, stronger effect = higher value
# Outline: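 Strain: mec2-1 (DNA repair/cell cycle alteration). Compound exposure, then growth measured; inhibition expressed relative to vehicle.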
# [7] = NCI Yeast Anticancer Drug Screen. Data for the rad14 strain (AID 159);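 also: 0% = growth of vehicle-treated control cultures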; conditions: S. cerevisiae rad14 strain growth inhibition, stronger effect = higher value
# Outline: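 Compound-treated yeast with a defined DNA-repair lesion; growth inhibition normalised to vehicle-treated cultures.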
# [8] = NCI Yeast Anticancer Drug Screen. Data for the sgs1 mgt1 strain (AID 161);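 also: 0% = growth of cultures given vehicle only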; conditions: S. cerevisiae sgs1 mgt1 strain, stronger effect = higher value
# Outline: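 Read-out: growth inhibition vs vehicle controls. Cells: mutant yeast strain deficient in DNA damage repair.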
# [9] = NCI Yeast Anticancer Drug Screen. Data for the CLN2oe strain (AID 163);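 also: 0% = growth of vehicle-only control cultures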; conditions: S. cerevisiae CLN2oe strain, stronger effect = higher value
# Outline: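 Growth of a genetically modified yeast strain is measured after compound exposure and compared with cultures given vehicle alone.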
# [10] = NCI Yeast Anticancer Drug Screen. Data for the cln2 rad14 strain (AID 165);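 also: 0% = growth equal to vehicle treated cultures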; conditions: S. cerevisiae cln2 rad14 strain, stronger effect = higher value
# Outline: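 Compounds are applied to the cln2 rad14 yeast strain, and growth is then compared with that of vehicle-treated cultures to give inhibition.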
# [11] = NCI Yeast Anticancer Drug Screen. Data for the bub3 strain (AID 167); conditions: S. cerevisiae bub3 mutant strain, stronger effect = higher value
# Outline: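 Growth of a checkpoint-deficient yeast mutant is measured after compound exposure. Values represent inhibition relative to vehicle.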
# [12] = NCI Yeast Anticancer Drug Screen. Data for the wt2 strain (AID 169);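 also: 0% = growth of vehicle-treated yeast cultures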; conditions: S. cerevisiae wt2 strain growth inhibition, stronger effect = higher value
# Outline: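 This strain belongs to a panel of yeast strains with defined genetic alterations in DNA damage repair or cell cycle control. Compounds are applied, and growth inhibition is measured against vehicle-treated cultures.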
# [13] = NCI Yeast Anticancer Drug Screen. Data for the mlh1 strain (AID 171);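 also: 0% = growth of vehicle-treated control cultures of the same strain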; conditions: S. cerevisiae mlh1 strain growth inhibition, stronger effect = higher value
# Outline: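 Growth of the mutant yeast strain after compound exposure, expressed as inhibition relative to vehicle-only controls.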
# [14] = NCI Yeast Anticancer Drug Screen. Data for the sgs1 strain (AID 173);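 also: 0% = growth of vehicle-only control cultures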; conditions: S. cerevisiae sgs1 mutant, stronger effect = higher value
# Outline: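 Growth of a yeast strain bearing a defined genetic alteration is measured after compound treatment. Inhibition is expressed relative to vehicle-only controls.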
# [15] = NCI Yeast Anticancer Drug Screen. Data for the mlh1 rad18 strain (AID 175); conditions: S. cerevisiae mlh1 rad18 strain growth inhibition, stronger effect = higher value
# Outline: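 Read-out is yeast growth inhibition, calculated against vehicle-only controls. The compound was applied to a strain engineered with DNA damage repair alterations.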
# [16] = NCI Yeast Anticancer Drug Screen. Data for the rad18 strain (AID 177); conditions: S. cerevisiae rad18 mutant growth inhibition, stronger effect = higher value
# Outline: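 Growth of the mutant yeast strain after compound exposure, normalised to vehicle-only cultures.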
# [17] = at 5.0 µM (retest, dose inferred, filed as 0.5)
# [18] = at 50.0 µM (retest, dose inferred, filed as 5.0)
structure (smiles),measurement,setting,value
CC(C(=O)N1C(=O)N(C(=O)C(C)C(O)c2ccccc2)C2CCCCC21)C(O)c1ccccc1 (stereo unspecified),growth inhibition,[1]; at 1.2 µM,5%
same,growth inhibition,[1]; at 3.7 µM,8%
same,growth inhibition,[1]; at 11.0 µM,11%
same,growth inhibition,[1]; at 33.0 µM,11%
same,growth inhibition,[1]; at 100.0 µM,19%
same,growth inhibition,[2]; at 1.2 µM,2%
same,growth inhibition,[2]; at 3.7 µM,-1%
same,growth inhibition,[2]; at 11.0 µM,7%
same,growth inhibition,[2]; at 33.0 µM,3%
same,growth inhibition,[2]; at 100.0 µM,12%
same,growth inhibition,[3]; at 1.2 µM,0%
same,growth inhibition,[3]; at 3.7 µM,-3%
same,growth inhibition,[3]; at 11.0 µM,0%
same,growth inhibition,[3]; at 33.0 µM,2%
same,growth inhibition,[3]; at 100.0 µM,3%
same,growth inhibition,[4]; at 1.2 µM,-4%
same,growth inhibition,[4]; at 3.7 µM,0%
same,growth inhibition,[4]; at 11.0 µM,1%
same,growth inhibition,[4]; at 33.0 µM,1%
same,growth inhibition,[4]; at 100.0 µM,29%
same,growth inhibition,[5]; at 1.2 µM,0%
same,growth inhibition,[5]; at 3.7 µM,-9%
same,growth inhibition,[5]; [17],-5%
same,growth inhibition,[5]; at 11.0 µM,-7%
same,growth inhibition,[5]; at 33.0 µM,16%
same,growth inhibition,[5]; [18],8%
same,growth inhibition,[5]; at 50.0 µM,97.1% (active)
same,growth inhibition,[5]; at 100.0 µM,20%
same,growth inhibition,[6]; at 1.2 µM,3%
same,growth inhibition,[6]; at 3.7 µM,1%
same,growth inhibition,[6]; [17],-7%
same,growth inhibition,[6]; at 11.0 µM,2%
same,growth inhibition,[6]; at 33.0 µM,14%
same,growth inhibition,[6]; [18],-2%
same,growth inhibition,[6]; at 50.0 µM,97.2% (active)
same,growth inhibition,[6]; at 100.0 µM,24%
same,growth inhibition,[7]; at 1.2 µM,2%
same,growth inhibition,[7]; at 3.7 µM,1%
same,growth inhibition,[7]; at 11.0 µM,4%
same,growth inhibition,[7]; at 33.0 µM,9%
same,growth inhibition,[7]; at 100.0 µM,20%
same,growth inhibition,[8]; [17],-7%
same,growth inhibition,[8]; [18],11%
same,growth inhibition,[8]; at 50.0 µM,97.5% (active)
same,growth inhibition,[9]; at 1.2 µM,1%
same,growth inhibition,[9]; at 3.7 µM,-2%
same,growth inhibition,[9]; at 11.0 µM,4%
same,growth inhibition,[9]; at 33.0 µM,11%
same,growth inhibition,[9]; at 100.0 µM,15%
same,growth inhibition,[10]; [17],87% (active)
same,growth inhibition,[10]; [18],14%
same,growth inhibition,[10]; at 50.0 µM,96.5% (active)
same,growth inhibition,[11]; at 1.2 µM,-2%
same,growth inhibition,[11]; at 3.7 µM,-1%
same,growth inhibition,[11]; [17],-13%
same,growth inhibition,[11]; at 11.0 µM,-2%
same,growth inhibition,[11]; at 33.0 µM,1%
same,growth inhibition,[11]; [18],-9%
same,growth inhibition,[11]; at 50.0 µM,97.8% (active)
same,growth inhibition,[11]; at 100.0 µM,4%
same,growth inhibition,[12]; at 1.2 µM,-2%
same,growth inhibition,[12]; at 3.7 µM,-1%
same,growth inhibition,[12]; at 11.0 µM,1%
same,growth inhibition,[12]; at 33.0 µM,7%
same,growth inhibition,[12]; at 100.0 µM,29%
same,growth inhibition,[13]; at 1.2 µM,0%
same,growth inhibition,[13]; at 3.7 µM,0%
same,growth inhibition,[13]; at 11.0 µM,1%
same,growth inhibition,[13]; at 33.0 µM,11%
same,growth inhibition,[13]; at 100.0 µM,26%
same,growth inhibition,[14]; at 1.2 µM,2%
same,growth inhibition,[14]; at 3.7 µM,2%
same,growth inhibition,[14]; at 11.0 µM,0%
same,growth inhibition,[14]; at 33.0 µM,23%
same,growth inhibition,[14]; at 100.0 µM,46%
same,growth inhibition,[15]; [17],2%
same,growth inhibition,[15]; [18],1%
same,growth inhibition,[15]; at 50.0 µM,97.2% (active)
same,growth inhibition,[16]; at 1.2 µM,2%
same,growth inhibition,[16]; at 3.7 µM,4%
same,growth inhibition,[16]; at 11.0 µM,5%
same,growth inhibition,[16]; at 33.0 µM,20%
same,growth inhibition,[16]; at 100.0 µM,27%
COc1cc(OC)c(CSCC(NC(=O)OCC2c3ccccc3-c3ccccc32)C(=O)O)c(OC)c1 (stereo unspecified),growth inhibition,[1]; at 1.2 µM,0%
same,growth inhibition,[1]; at 3.7 µM,5%
same,growth inhibition,[1]; at 11.0 µM,48%
same,growth inhibition,[1]; at 33.0 µM,97% (active)
same,growth inhibition,[1]; at 100.0 µM,98% (active)
same,growth inhibition,[2]; at 1.2 µM,1%
same,growth inhibition,[2]; at 3.7 µM,9%
same,growth inhibition,[2]; at 11.0 µM,55%
same,growth inhibition,[2]; at 33.0 µM,96% (active)
same,growth inhibition,[2]; at 100.0 µM,99% (active)
same,growth inhibition,[3]; at 1.2 µM,-2%
same,growth inhibition,[3]; at 3.7 µM,-2%
same,growth inhibition,[3]; at 11.0 µM,-1%
same,growth inhibition,[3]; at 33.0 µM,0%
same,growth inhibition,[3]; at 100.0 µM,-3%
same,growth inhibition,[4]; at 1.2 µM,-2%
same,growth inhibition,[4]; at 3.7 µM,8%
same,growth inhibition,[4]; at 11.0 µM,52%
same,growth inhibition,[4]; at 33.0 µM,97% (active)
same,growth inhibition,[4]; at 100.0 µM,98% (active)
same,growth inhibition,[5]; at 1.2 µM,-6%
same,growth inhibition,[5]; at 3.7 µM,-9%
same,growth inhibition,[5]; [17],15%
same,growth inhibition,[5]; at 11.0 µM,43%
same,growth inhibition,[5]; at 33.0 µM,94% (active)
same,growth inhibition,[5]; [18],99% (active)
same,growth inhibition,[5]; at 50.0 µM,98.6% (active)
same,growth inhibition,[5]; at 100.0 µM,98% (active)
same,growth inhibition,[6]; at 1.2 µM,2%
same,growth inhibition,[6]; at 3.7 µM,11%
same,growth inhibition,[6]; [17],12%
same,growth inhibition,[6]; at 11.0 µM,55%
same,growth inhibition,[6]; at 33.0 µM,96% (active)
same,growth inhibition,[6]; [18],99% (active)
same,growth inhibition,[6]; at 50.0 µM,99.2% (active)
same,growth inhibition,[6]; at 100.0 µM,98% (active)
same,growth inhibition,[7]; at 1.2 µM,-2%
same,growth inhibition,[7]; at 3.7 µM,10%
same,growth inhibition,[7]; at 11.0 µM,68%
same,growth inhibition,[7]; at 33.0 µM,96% (active)
same,growth inhibition,[7]; at 100.0 µM,99% (active)
same,growth inhibition,[8]; [17],-4%
same,growth inhibition,[8]; [18],98% (active)
same,growth inhibition,[8]; at 50.0 µM,99% (active)
same,growth inhibition,[9]; at 1.2 µM,0%
same,growth inhibition,[9]; at 3.7 µM,13%
same,growth inhibition,[9]; at 11.0 µM,68%
same,growth inhibition,[9]; at 33.0 µM,99% (active)
same,growth inhibition,[9]; at 100.0 µM,98% (active)
same,growth inhibition,[10]; [17],52%
same,growth inhibition,[10]; [18],99% (active)
same,growth inhibition,[10]; at 50.0 µM,98.4% (active)
same,growth inhibition,[11]; at 1.2 µM,0%
same,growth inhibition,[11]; at 3.7 µM,10%
same,growth inhibition,[11]; [17],3%
same,growth inhibition,[11]; at 11.0 µM,61%
same,growth inhibition,[11]; at 33.0 µM,95% (active)
same,growth inhibition,[11]; [18],99% (active)
same,growth inhibition,[11]; at 50.0 µM,99.2% (active)
same,growth inhibition,[11]; at 100.0 µM,98% (active)
same,growth inhibition,[12]; at 1.2 µM,-1%
same,growth inhibition,[12]; at 3.7 µM,6%
same,growth inhibition,[12]; at 11.0 µM,58%
same,growth inhibition,[12]; at 33.0 µM,98% (active)
same,growth inhibition,[12]; at 100.0 µM,98% (active)
same,growth inhibition,[13]; at 1.2 µM,3%
same,growth inhibition,[13]; at 3.7 µM,9%
same,growth inhibition,[13]; at 11.0 µM,62%
same,growth inhibition,[13]; at 33.0 µM,97% (active)
same,growth inhibition,[13]; at 100.0 µM,98% (active)
same,growth inhibition,[14]; at 1.2 µM,1%
same,growth inhibition,[14]; at 3.7 µM,9%
same,growth inhibition,[14]; at 11.0 µM,45%
same,growth inhibition,[14]; at 33.0 µM,95% (active)
same,growth inhibition,[14]; at 100.0 µM,98% (active)
same,growth inhibition,[15]; [17],5%
same,growth inhibition,[15]; [18],99% (active)
same,growth inhibition,[15]; at 50.0 µM,98.4% (active)
same,growth inhibition,[16]; at 1.2 µM,0%
same,growth inhibition,[16]; at 3.7 µM,8%
same,growth inhibition,[16]; at 11.0 µM,36%
same,growth inhibition,[16]; at 33.0 µM,96% (active)
same,growth inhibition,[16]; at 100.0 µM,97% (active)
